This is a sample that favours compounds with a hit; in the whole collection about 3.8% have one here.
HT1080 IDH1KD tx = qHTS for induction of synthetic lethality in tumor cells producing 2HG: qHTS for the HT-1080-IDH1KD cell line; Potency, µM (doses to about 46.1 µM), usual class: cytotoxic; HT-1080 IDH1 knockdown viability, ATP luminescence, 48 h; hit rate 2% among 360,000; AID 686971, 2013
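Cytotoxicity counter-line: IDH1KD HT-1080, 48 h, CellTiter-Glo. Curves classed by r2, magnitude and activity.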
ATXN2 expr inh = Primary qHTS for Inhibitors of ATXN expression; HEK-293 ATXN2-luciferase reporter, luminescence, 24 h; Potency, µM (series often up to 57 µM), most hits filed as inhibitors; hit rate 0.72% among 360,000; AID 1745845, 2022; note: nearly all actives have a fitted effect of over 55% in size
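ATXN2-luciferase reporter cells (luciferase flanked by upstream and downstream ATXN2 gene portions) were treated 24 h at 37 °C with compounds at up to 57 uM. SteadyGlo luminescence gave expression; GF-AFC fluorescence gave viability.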
HepG2 tox-1 = qHTS for Inhibitors of TGF-b: Cytotox Counterscreen. Potency, µM (doses to about 46.1 µM), usual class: cytotoxic. hit rate 0.76% among 410,000. AID 588856, 2011. HepG2 CAGA-GFP viability, ATP luminescence, 18 h
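CellTiter-Glo luminescence gave cytotoxicity after 18 hours at 37 degrees C. The cells were HepG2 CAGA-GFP in 1% FBS DMEM, stimulated with 500 pg/mL TGF-beta after compound addition. %Activity was normalised to no-cell wells (complete cell-killing) and DMSO (no toxicity), and curves were fitted and classified.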
ATXN viability = Viability Counterscreen for Primary qHTS for Inhibitors of ATXN expression; S2 cells (HEK-293 line with an ATXN2-luciferase reporter) viability, CellTiter-Fluor protease fluorescence, 24 h; Potency, µM (doses to about 56.7 µM), hits mostly cytotoxic; hit rate 0.49% among 400,000; AID 651635, 2014; note: nearly all actives have a fitted effect of over 40% in size
HT1080NT lethal = qHTS for induction of synthetic lethality in tumor cells producing 2HG: qHTS for the HT-1080-NT fibrosarcoma cell line; HT-1080-NT fibrosarcoma viability, CellTiter-Glo ATP luminescence, 48 h; Potency, µM (series often up to 46.1 µM), hits mostly cytotoxic; hit rate 1.6% among 360,000; AID 686970, 2013;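 note: NT is the 2HG producing partner of a matched IDH1 knockdown line; nearly all actives have a fitted effect of over 55% in size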
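HT-1080-NT; 750 cells/well; 5% FBS RPMI; 48 h compound, 37 degrees C; CellTiter-Glo luminescence; curve fitting and curve-class assignment.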
TGFb inhibitor = qHTS for Inhibitors of TGF-b; AID 588855, 2011; Potency, µM (doses to about 46.1 µM), hits mostly inhibitors; HepG2 CAGA-GFP TGF-b/SMAD3 reporter, GFP fluorescence, 18 h; TGF-beta stimulated, 500 pg/mL final; hit rate 1.2% among 410,000; note: nearly all actives have a fitted effect of over 65% in size
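HEPG2 CAGA-GFP, 1000 cells/well; 2 h settle, 37 C; cpd via pin tool; TGF-b 500 pg/mL final; 18 h, 37 C; GFP imaging ex488/em500-530; %Activity normalised to -TGF-b and +DMSO controls; CRC fit, curve class.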
TGFb confirm = qHTS for Inhibitors of TGF-b: Confirmation of Cherry Picks; shares compounds with TGFb inhibitor; HepG2 CAGA-GFP TGF-b reporter, GFP fluorescence, 18 h; cells stimulated with TGF-beta, 500 pg/mL; Potency, µM (highest dose often 46.1 µM), hits mostly inhibitors; hit rate 63% among 1,600; AID 720534, 2013; note: nearly all actives have a fitted effect of over 65% in size
HepG2 tox-2 = qHTS for Inhibitors of TGF-b: Cytotox Counterscreen for Cherry Picks. shares compounds with TGFb inhibitor. HepG2 CAGA-GFP viability, ATP luminescence, 18 h; cells stimulated with TGF-beta, 500 pg/mL. Potency, µM (series often up to 46.1 µM), hits mostly inhibitors. hit rate 27% among 1,600. AID 720535, 2013; note: nearly all actives have a fitted effect of over 70% in size
TGFb CCL64 inh = qHTS for Inhibitors of TGF-b: CCL64 Cells Orthogonal Assay for Cherry Picks; hit rate 41% among 1,600; shares compounds with TGFb inhibitor; CCL64 CAGA-GFP reporter, TGF-b stimulated, GFP fluorescence, 18 h; Potency, µM (top dose mostly 46.1 µM), hits mostly inhibitors; note: nearly all actives have a fitted effect of over 65% in size
TGFb COP inh = qHTS for Inhibitors of TGF-b: Hit Validation in HepG2 Cells using COP promoter. AID 720537, 2013. shares compounds with TGFb inhibitor. HepG2 COP-GFP TGF-b reporter, GFP fluorescence, 18 h; cells stimulated by added recombinant TGF-beta. hit rate 3% among 1,600. Potency, µM (titrated, usually from 46.1 µM), usual class: inhibitors; note: nearly all actives have a fitted effect of over 70% in size
A number is an active result. Calls come from the whole dose curve; as a rule, active = well fitted curve in the direction sought with a large enough effect; inconclusive = small, poorly fitted or top-dose-only effect, or another doubt; inactive = no such curve, though single readings can be large; an effect the other way counts as inactive or inconclusive.

COc1ccc(Cn2c(C(=O)O)c(CNCc3ccco3)c3ccc(OC)cc32)cc1 was read as ATXN2 expr inh inactive, HepG2 tox-1 inactive, ATXN viability inactive and TGFb inhibitor inactive.
COc1ccc2c(c1)OC(C)CN(CCNC(=O)c1cccc(N3CCNC3=O)c1)C2 (stereo not given) was read as ATXN viability inactive.
For Cc1ccc(C)c(N(C)C(=O)C2CCN(S(=O)(=O)c3cccc4nsnc34)CC2)c1 the results were ATXN2 expr inh inconclusive, HepG2 tox-1 inactive, ATXN viability inconclusive and TGFb inhibitor inconclusive.
NC(=O)c1cccc(-c2cnc(N)c(C(=O)c3cccnc3)n2)c1 was read as HT1080 IDH1KD tx inactive, ATXN2 expr inh inactive, HepG2 tox-1 inactive, ATXN viability inconclusive, HT1080NT lethal inactive, TGFb inhibitor 10µM, TGFb confirm 4.6µM, HepG2 tox-2 16µM, TGFb CCL64 inh inactive and TGFb COP inh inactive.
O=c1c(Br)c(Br)cnn1-c1ccccc1 was read as HT1080 IDH1KD tx 4.1µM, ATXN2 expr inh 5.3µM, HepG2 tox-1 13µM, HT1080NT lethal 2.9µM, TGFb inhibitor 10µM, TGFb confirm 4.6µM, HepG2 tox-2 8.2µM, TGFb CCL64 inh 4.6µM and TGFb COP inh inconclusive.
Screening O=C(c1cc(S(=O)(=O)Nc2ccccc2F)c(Cl)cc1Cl)N1CCN(CCO)CC1 returned HT1080 IDH1KD tx inactive, HepG2 tox-1 inactive, ATXN viability inactive, HT1080NT lethal inactive, TGFb inhibitor inconclusive, TGFb confirm inactive, HepG2 tox-2 inactive, TGFb CCL64 inh inconclusive and TGFb COP inh inactive.
O=C(/C=C/c1ccccc1)CCN1CCOCC1 was read as HT1080 IDH1KD tx 18µM, ATXN2 expr inh inconclusive, HepG2 tox-1 10µM, ATXN viability inconclusive, HT1080NT lethal inconclusive, TGFb inhibitor 7.1µM, TGFb confirm 2.6µM, HepG2 tox-2 7.3µM, TGFb CCL64 inh 10µM and TGFb COP inh inconclusive.
Cn1cnc2c(F)c(Nc3ccc(Br)cc3F)c(C(=O)NOCCO)cc21 was read as ATXN2 expr inh inactive.
